Most compounds without a hit are left out; they make up all but 3.2% or so of the library.
Mtb FBA inh: inhibits M. tuberculosis FBA enzyme; purified M. tuberculosis FBA, fluorescence read-out; inhibition, % at 1 µM; 2.3% of 360,000 active; AID 588726; in the data active means inhibition above about 27%;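 further: 0% = vehicle and 100% = reference inhibitor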
PrPC TRFRET: cell surface PrPC inhibition, primary TR-FRET screen; AID 720596; P04156; inhibition, % at 13.8 µM; TR-FRET read-out; 0.43% of 370,000 active; in the data active means inhibition above about 24%; further: 0% = median of the test wells and 100% = reference compound wells
GDH-TPI inh: counter-screen for M. tuberculosis FBA inhibitors: GDH-TPI coupled enzymes. AID 588335. inhibition, % at 4.8 µM. GDH-TPI coupled enzyme counterscreen, NADH absorbance. 1.2% of 360,000 active; in the data active means inhibition above about 30%;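 further: 0% = DMSO wells and 100% = wells lacking the enzyme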
Yp Topo-I inh: Y. pestis Topo-I inhibition via cleavage products | Y. pestis Topo-I cleavage product accumulation, plate reader | activity, % at 10 µM | 0.064% of 360,000 active | AID 504884; in the data active means activity above about 50%, passing the limit was not always enough
TcdB GH inh: blocks C. difficile toxin B glycohydrolase activity | 0.24% of 350,000 active | P18177 | TcdB glycohydrolase enzymatic assay, plate reader | inhibition, % at 9.99 µM | AID 652162; in the data active means inhibition above about 10%
PrPC TRFRET cf: cell surface PrPC inhibition, TR-FRET confirmation. 65% of 1,500 active. inhibition, % at 13.8 µM. cell surface PrPC level. shares compounds with PrPC TRFRET; in the data active means inhibition above about 25%
LD9 tox: counter-screen for PrPc inhibitors: cytotoxicity in LD9 cells; shares compounds with PrPC TRFRET; luminescence viability; inhibition, % at 13.8 µM; 29% of 1,500 active; AID 743201; in the data active means inhibition above about 9.5%
Active calls of the source: *; nt = no result given.

SMILES	Mtb FBA inh	PrPC TRFRET	GDH-TPI inh	Yp Topo-I inh	TcdB GH inh	PrPC TRFRET cf	LD9 tox
O=C(NCc1ccncc1)C(=O)Nc1nc(C23CC4CC(CC(C4)C2)C3)cs1	0	35*	11	25	nt	36*	2
CC(C)c1nc(SCC(=O)Nc2ccc(N3CCOCC3)cc2)c2ccccc2n1	2	33*	5	3	nt	52*	-2
C[C@H]1CN([C@@H](C)CO)C(=O)c2cccc(NC(=O)Nc3ccc4c(c3)OCO4)c2O[C@H]1CN(C)Cc1ccncc1	nt	nt	nt	nt	0	nt	nt
Cc1c(N/N=C(\C#N)C(=O)c2ccc(Cl)cc2)c(=O)n(-c2ccccc2)n1C	-14	34*	23	7	nt	26*	25*
CC(C)Sc1nc(N)nc(-c2cccs2)c1C#N	-1	30*	6	-6	nt	41*	3
COc1ccc(NC(=O)N(C)C[C@H]2Oc3ccc(NC(=O)CCC(F)(F)F)cc3C(=O)N([C@@H](C)CO)C[C@@H]2C)cc1	nt	nt	nt	nt	-1	nt	nt
COCC(=O)N[C@@H]1C=C[C@H](CC(=O)NCc2ccc(Cl)cc2)O[C@H]1CO	nt	nt	nt	nt	-2	nt	nt
Cc1ccccc1C1NC(=O)c2ccccc2O1 (configuration not stated)	5	7	14	8	1	nt	nt
Cc1ccc(NC(=O)c2nc[nH]c2C(=O)NCCN(CCNC(=O)c2[nH]cnc2C(=O)Nc2ccc(C)cc2)CCNC(=O)c2[nH]cnc2C(=O)Nc2ccc(C)cc2)cc1	0	-6	3	6	1	nt	nt
CN(C(=O)COc1ccccc1C(=O)NCCOc1ccccc1)c1ccccc1	2	80*	5	16	1	83*	95*
C=CCNC(=O)C1CCN(c2cc(C)nc(-c3ccccc3)n2)CC1	-2	-12	2	-6	1	nt	nt
CS(=O)(=O)Nc1ccc2c(c1)[C@@H]1C[C@H](CC(=O)NCc3ccncc3)O[C@H](CO)[C@@H]1O2	nt	nt	nt	nt	0	nt	nt
CCOC(=O)CC(=O)CSc1ncnc2c1oc1ccccc12	1	58*	9	0	nt	19	-7
Cc1ccc2nc(-c3ccc(NS(=O)(=O)c4c(C)n(C)c(=O)n(C)c4=O)cc3)sc2c1	17	-8	17	17	2	nt	nt
Cc1noc(C)c1NC(=O)Nc1ccc2c(c1)CC(=O)N([C@@H](C)CO)C[C@@H](C)[C@@H](CN(C)CC1CC1)O2	nt	nt	nt	nt	-1	nt	nt
CCOC(=O)c1sc(=S)n(-c2ccccc2)c1N(C(C)=O)C(C)=O	0	-6	11	3	4	nt	nt
COc1cc(/C=N/NC(=O)c2nc(-c3ccccc3)n(-c3ccccc3)n2)ccc1O	-1	-2	30	17	nt	nt	nt
O=C(Nc1ccc(Cl)cc1)Nc1ccccc1C(=O)N1CCCC1	nt	7	nt	nt	nt	nt	nt
N#Cc1c(-c2ccco2)nc(SCC(=O)Nc2cccc(Cl)c2)[nH]c1=O	-4	78*	6	-9	nt	113*	-4
Cc1cc(Br)cn2c(Cc3cccc(Cl)c3)c(-c3ccco3)nc12	nt	37*	nt	nt	0	56*	-1
Cc1ccc(NC(=O)CSc2ncnc3ccccc23)cc1S(=O)(=O)N1CCOCC1	0	61*	5	-1	0	55*	-11
O=[N+]([O-])c1ccc(Sc2cccc[n+]2[O-])c2nonc12	-5	37*	7	-13	-2	73*	99*
CNC[C@@H]1Oc2ccc(NC(=O)Nc3ccc(F)cc3)cc2CC(=O)N([C@@H](C)CO)C[C@@H]1C	nt	nt	nt	nt	0	nt	nt
CCOC(=O)C(=O)NNc1ccc(C)cc1	2	16	3	-2	nt	nt	nt
CC(C)(/C=N/O)N(O)C=C1C=CC(=O)C=C1	3	-4	26	5	5	nt	nt
SMILES	Mtb FBA inh	PrPC TRFRET	GDH-TPI inh	Yp Topo-I inh	TcdB GH inh	PrPC TRFRET cf	LD9 tox
NC(N)=NS(=O)(=O)c1ccc(NC(=S)NC(=O)c2sc3ccccc3c2Cl)cc1	-2	36*	8	2	-1	77*	-7
O=C(c1ccc2ccccc2c1)C1CCCN(C(=O)c2cnccn2)C1 (configuration not stated)	9	-1	-2	12	1	nt	nt
CC(=O)Nc1cccc(NC(=O)CSc2ncc(-c3ccc(Cl)cc3)n2Cc2ccco2)c1	-14	7	3	-4	nt	nt	nt
COc1cc(/C=N/NC(=O)c2ccc(CN(C)S(=O)(=O)c3ccc(C)cc3)cc2)ccc1O	-2	28*	4	10	0	13	-1
CCN(CC)S(=O)(=O)c1cc(C(=O)Nc2ccncc2)ccc1Cl	3	26*	0	-4	nt	20	17*
CN1CCN(C(=O)C[C@@H]2C[C@@H]3c4cc(NC(=O)NC5CCCCC5)ccc4O[C@@H]3[C@H](CO)O2)CC1	nt	nt	nt	nt	1	nt	nt
CCOC(=O)c1[nH]cnc1C(=O)Nc1cccc(OC)c1	3	6	5	4	3	nt	nt
Cn1c(=O)c2c(nc(CN3CCc4ccccc4C3)n2Cc2ccccc2F)n(C)c1=O	3	27*	1	2	nt	-2	-3
O=S(=O)(c1ccccc1F)N1CC[C@H]2[C@H](CO)Nc3ccc(-c4ccccc4F)cc3[C@H]21	nt	nt	nt	nt	-1	nt	nt
CC(=O)Nc1ccc2c(c1)C(=O)N(C)[C@@H]1CC[C@@H](CC(=O)NCC3CC3)O[C@@H]1CO2	nt	nt	nt	nt	-1	nt	nt
CCOC(=O)c1c(-n2c(C)cc(/C=C3/C(=O)NC(=O)N(CC)C3=O)c2C)sc2c1CCCC2	7	1	9	2	1	nt	nt
O=C(c1ccc(CSc2nc3ccncc3[nH]2)cc1)N1CCN(c2cccc(Cl)c2)CC1	0	31*	6	31	-8	40*	9.4*
COc1ccccc1Oc1ccc2c(c1)C(=O)N(CC1CCCO1)C2=O (configuration not stated)	0	47*	2	6	1	1	-4
CCN(c1cccc(C(F)(F)F)c1)S(=O)(=O)c1ccc2c(c1)CCN2C(C)=O	5	80*	-3	5	nt	18	-4
CC(=O)NCCNC(=O)C1Cc2c(-c3ccccc3)ccnc2O1 (configuration not stated)	-1	-5	2	2	1	nt	nt
Cc1c(OCC(N)=O)ccc2c(-c3ccccc3)cc(=O)oc12	3	27*	11	2	1	-9	-3
CCC(=O)N1C[C@@H](C)[C@H](OC)CN(C)C(=O)c2ccc(NC(=O)c3cnccn3)cc2OC[C@H]1C	nt	nt	nt	nt	0	nt	nt
O=C(Nc1ccccc1)Nc1ccc(-n2ccc(C(F)(F)F)n2)cc1	1	26*	8	0	-1	22	9.9*
CC(=O)OC1C(=O)OCC23CCC4(C)OC4C2OC2CC(OC(=O)C=CC=CC(=O)OCCC1C)C3(C)C21CO1 (configuration not stated)	2	92*	3	6	0	98*	63*
COc1ccc(CCNC(=O)c2c(N)n(CCN3CCOCC3)c3nc4ccccc4nc23)cc1OC	12	0	3	6	nt	nt	nt
CCOc1ccccc1C(=O)Nc1ccc2nc(C)[nH]c(=O)c2c1	nt	26*	nt	nt	nt	4	2
